According to the supplement of paper PMC10981050:
“And” between values parts separate entries of the source, which are not always exact repeats. Identical values can stand only once. Counter-ions that a name gives are not always drawn.

Experiments:
Assay in all cases: cell viability relative to vehicle control; higher = less cytotoxic
Settings in all cases: 10 µM
[1] = test system: K562
Outline: (§1)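 Four leukaemia lines, as CRISPR-edited mutant clones and isogenic wild-type clones, were tested against Selleck bioactive, kinase and epigenetic probe libraries after removal of identity-inconsistent compounds. Cells were exposed to a single 10 µM dose for 48 h, and CellTiter-Glo luminescence was then read. Viability was calculated relative to the on-plate vehicle control.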

[2] = test system: MARIMO
Outline: as §1

[3] = test system: MOLM14
Outline: as §1

[4] = test system: OCI-AML2
Outline: as §1

| SMILES | cell viability ([1]; SRSF2 genotype: SRSF2 P95H/wt) | cell viability ([1]; SRSF2 genotype: SRSF2 wt/wt) [%] | cell viability ([2]; SRSF2 genotype: SRSF2 P95H/wt) [%] | cell viability ([2]; SRSF2 genotype: SRSF2 wt/wt) [%] | cell viability ([3]; SRSF2 genotype: SRSF2 P95H/wt) [%] | cell viability ([3]; SRSF2 genotype: SRSF2 wt/wt) [%] | cell viability ([4]; SRSF2 genotype: P95H/wt) [%] | cell viability ([4]; SRSF2 genotype: wt/wt) [%] |
| --- | --- | --- | --- | --- | --- | --- | --- | --- |
| COc1cc(OC)c(/C=C/S(=O)(=O)Cc2ccc(OC)c(NCC(=O)O)c2)c(OC)c1 | 16.5% and 39% | 35.6 | 5.99 | 9.46 | 0.51 | 0.74 | 1.32 | 2.98 |
| Cc1ccc2c(c1)c1c(n2CCc2ccc(C)nc2)CCN(C)C1 [Latrepirdine 2HCl] | 88.7% and 89.9% | 80.2 | 73.8 | 82 | 74.4 | 84.6 | 73.7 | 76 |
| CCN(CC)CCOC(=O)c1ccc(N)cc1 [Procaine] | 100% and 99% | 102 | 99.6 | 108 | 107 | 105 | 104 | 101 |
| COc1cccc2c1C(=O)c1c(O)c3c(c(O)c1C2=O)CC(O)(C(=O)CO)CC3OC1CC(N)C(O)C(C)O1 (stereo not given) [Doxorubicin (Adriamycin) HCl] | 4.96% and 11.8% | 6.38 | 5.57 | 2.71 | 1 | 0.45 | 2.05 | 12.5 |
| CC(=O)Oc1ccc(C(=C2CCCCC2)c2ccc(OC(C)=O)cc2)cc1 [Cyclofenil] | 98% and 94.2% | 98.5 | 96.8 | 95.8 | 94.3 | 102 | 96.8 | 96.9 |
| CNCCC(Oc1ccc(C(F)(F)F)cc1)c1ccccc1 (stereo not given) [Fluoxetine HCl] | 75.2% and 82.5% | 88.8 | 63.5 | 75.2 | 68.8 | 81.6 | 63.1 | 74.1 |
| C[C@H]1C[C@@H]2[C@H]([C@@H](O)C[C@@]3(C)[C@H]2CC[C@]3(O)C(=O)CO)[C@@]2(C)C=CC(=O)C=C12 [Methylprednisolone] | 100% and 106% | 103 | 110 | 103 | 95.8 | 98.8 | 99.8 | 107 |
| CC/C(=C(\c1ccc(O)cc1)c1ccc(OCCN(C)C)cc1)c1ccccc1 [4-Hydroxytamoxifen] | 27.4% and 32.6% | 28 | 55.8 | 53.5 | 32.9 | 27.8 | 22.6 | 39.5 |
| CCCCCOc1ccccc1/C(=C\SC)n1ccnc1 [Neticonazole Hydrochloride] | 66.4% and 59.1% | 68.9 | 45.7 | 39 | 59.7 | 54.8 | 25.7 | 26 |
| Nc1[nH]c(=O)ncc1Br [5-Bromocytosine] | 102% and 99.4% | 105 | 101 | 103 | 104 | 105 | 98.1 | 108 |
| COc1cc2ncnc(Nc3ccc(O)c(Br)c3)c2cc1OC | 93.8% and 101% | 96.4 | 85.4 | 84.6 | 32.4 | 24.3 | 61.8 | 63.9 |
| Nc1ncnc2c1ncn2[C@@H]1O[C@H](COP(=O)(O)O)[C@@H](O)[C@H]1O [5'-Adenylic acid] | 99.5% and 92.5% | 90.4 | 84 | 87.2 | 87.1 | 89.3 | 99.6 | 93.9 |
| C=C[C@@]1(C)CC(=O)[C@]2(O)[C@@]3(C)[C@@H](O)CCC(C)(C)[C@@H]3[C@H](O)[C@H](OC(C)=O)[C@@]2(C)O1 [Forskolin] | 96.8% and 104% | 94 | 99 | 88.6 | 92.6 | 101 | 105 | 96.1 |
| COc1ncc(-c2cc(-c3ncc(CN4C[C@@H](C)O[C@@H](C)C4)o3)c3cn[nH]c3c2)cc1NS(C)(=O)=O | 53.5% and 58.5% | 61.2 | 42.6 | 37.1 | 23.5 | 27.3 | 13.1 | 25.8 |
| Cc1c(O)c(=O)ccn1C [Deferiprone] | 96.7% and 92.2% | 93.6 | 90.6 | 102 | 87 | 93.9 | 90.5 | 96.3 |
| Cn1c(O)c(C2=c3ccccc3=NC2=O)c2ccccc21 [Meisoindigo] | 22.4% and 19.2% | 43.4 | 0.73 | 0.66 | 0.36 | 0.48 | 0.36 | 0.46 |
| C#Cc1cccc(Nc2ncnc3cc(OC)c(OCCCCCCC(=O)NO)cc23)c1 | 1.25% and 12.2% | 3.12 | 9.16 | 8.09 | 1.03 | 0.53 | 1.68 | 2.66 |
| C[C@H](N=C(NC#N)Nc1cccc2ncccc12)c1ccccc1 | 99.3% and 100% | 97 | 104 | 107 | 97.6 | 98.4 | 108 | 112 |
| NCc1c[nH]c(=S)n1[C@@H]1CCc2c(F)cc(F)cc2C1 [(R)-Nepicastat HCl] | 101% and 97% | 102 | 94.9 | 110 | 97.2 | 101 | 104 | 103 |
| COc1cc(C(=O)NS(=O)(=O)c2ccccc2C)ccc1Cc1cn(C)c2ccc(NC(=O)OC3CCCC3)cc12 [Zafirlukast (Accolate)] | 97.3% and 96.5% | 92.8 | 96 | 110 | 94.3 | 97 | 94.4 | 104 |
